DT40 TDP1 CPT: qHTS for Inhibitors of human tyrosyl-DNA phosphodiesterase 1 (TDP1): qHTS in cells in presence of CPT; chicken DT40 Tdp1-/-;hTDP1 cells + 20 nM CPT, ATP luminescence, 48 h; Potency, µM (highest dose often 46.2 µM), hits mostly inhibitors; 420,000 compounds, 12% hits; AID 686979, 2013; also: nearly all actives have a fitted effect of over 55% in size
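Chicken DT40 Tdp1-/- cells complemented with human TDP1, 400 cells/well, exposed to compounds plus 20 nM camptothecin for at least 48 h at 37 C; viability read as ATP content by CellTiter-Glo luminescence.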
HT1080NT lethal: qHTS for induction of synthetic lethality in tumor cells producing 2HG: qHTS for the HT-1080-NT fibrosarcoma cell line; Potency, µM (top dose mostly 46.1 µM), most hits filed as cytotoxic; 360,000 compounds, 1.6% hits; HT-1080-NT fibrosarcoma viability, CellTiter-Glo ATP luminescence, 48 h;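 also: NT is the 2HG producing partner of a matched IDH1 knockdown line; nearly all actives have a fitted effect of over 55% in size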
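Fibrosarcoma NT cells, 750 per well in 5% FBS RPMI, were exposed to compound for 48 hours. Viability: CellTiter-Glo luminescence.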
DT40 TDP1 no CPT: qHTS for Inhibitors of human tyrosyl-DNA phosphodiesterase 1 (TDP1): qHTS in cells in absence of CPT; AID 686978, 2013; DT40 Tdp1-/- hTDP1 cells, no CPT, ATP luminescence, 48 h; Potency, µM (titrated, usually from 46.2 µM), most hits filed as inhibitors; 420,000 compounds, 15% hits; also: nearly all actives have a fitted effect of over 55% in size
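Seeded 400 DT40-hTDP1 cells/well (vehicle DMSO, no 20 nM CPT); pinned compounds; ≥48 hr at 37 °C; CellTiter-Glo luminescence as viability measure.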
HT1080 IDH1KD tx: qHTS for induction of synthetic lethality in tumor cells producing 2HG: qHTS for the HT-1080-IDH1KD cell line; AID 686971, 2013; 360,000 compounds, 2% hits; Potency, µM (series often up to 46.1 µM), hits mostly cytotoxic; HT-1080 IDH1 knockdown viability, ATP luminescence, 48 h
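Viability of IDH1-knockdown HT-1080 fibrosarcoma cells was assessed by CellTiter-Glo after 48 h at 37 °C with titrated compound; concentration-effect curves were classified by fit quality and response size.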
IL1B secr inh: qHTS for Inhibitors of Inflammasome Signaling: IL-1-beta AlphaLISA Primary Screen. 360,000 compounds, 4.7% hits. AID 743279, 2014. activity change, % at 57.5 µM. THP-1 LPS/ATP IL-1B secretion, AlphaLISA, 16 h; hits give low values; in the data active = activity change below about -50%; inconclusive = mostly about -30% to -49%
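Secreted IL-1B measured by AlphaLISA bead assay after 16 h compound exposure of THP-1 cells; compounds (final up to 57.5 uM) added 1 h before LPS (250 ng/mL) and ATP (1.25 mM) stimulation; lower signal means less secretion.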
ELG1 repair inh: qHTS screen for small molecules that inhibit ELG1-dependent DNA repair in human embryonic kidney (HEK293T) cells expressing luciferase-tagged ELG1. Potency, µM (top dose mostly 46.1 µM), usual class: inhibitors. AID 504467, 2011. HEK293T ELG1-luciferase reporter, luminescence, 16 h; DNA damage induced by 5-fluorouridine. 330,000 compounds, 2.3% hits; also: nearly all actives have a fitted effect of over 55% in size
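Step one: seed 2,000 cells per well. Step two: pin-transfer compound or DMSO alongside 5-fluorouridine. Step three: incubate 16 hr, 37 °C, 5% CO2. Step four: add ONE-Glo, wait 30 min, read luminescence.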
Hits are given with their value; n = inactive; u = inconclusive; x = no result given. An excerpt weighted towards active compounds, which were near 19% of everything screened. Unless noted, calls follow the shape of the dose curve; as a rule, active = well fitted curve in the direction sought with a large enough effect; inconclusive = small, poorly fitted or top-dose-only effect, or another doubt; inactive = no such curve, though single readings can be large; an effect the other way counts as inactive or inconclusive.

SMILES	DT40 TDP1 CPT	HT1080NT lethal	DT40 TDP1 no CPT	HT1080 IDH1KD tx	IL1B secr inh	ELG1 repair inh
Cc1ccc(C)c(NC(=O)CCN2CCCCC2)c1	n	n	n	n	n	u
CCN(CC)S(=O)(=O)c1ccc(N2CCOCC2)c(NC(=O)CC(C)(C)C)c1	n	n	n	n	n	n
Cc1c(Cl)cccc1NC(=O)Nc1nnc(N(C)Cc2ccccc2)s1	u	x	n	x	x	x
COC(=O)c1ccc(CNC(=O)C(NC(=O)c2ccco2)C(C)C)cc1 (stereo not drawn)	n	n	n	n	n	n
CCCCCc1cc(=O)oc2c(C(CCN(CC)CC)c3ccc(N(C)C)cc3)c(OC)cc(OC)c12 (stereo not drawn)	u	18.4µM	16.4µM	n	n	n
Cc1ccc(S(=O)(=O)N2CCn3cccc3C2C)cc1 (stereo not drawn)	n	n	n	n	n	n
CCOC(=O)C1=NNC(C(=O)c2ccc(Cl)cc2)C1c1ccccc1 (stereo not drawn)	n	n	n	n	n	n
Cc1ccc(-n2c(N)c(C(=O)Nc3ccccc3F)sc2=S)cc1C	u	n	n	n	-54	n
COC(=O)c1cccc(NC(=O)c2cc(OC)c(OC)c(OC)c2Br)c1	n	n	n	n	n	12µM
CCCCN(CC)C(=O)C1CCC(CNS(=O)(=O)c2cccc3nsnc23)CC1 (stereo not drawn)	23µM	n	9.2µM	n	n	u
O=C(Nc1ccc(Br)cc1)c1ccc(F)c(S(=O)(=O)NCc2cccs2)c1	15µM	u	21µM	u	-55	u
CCOc1cccc(C2/C(=C(/O)c3ccc4c(c3)CC(C)O4)C(=O)C(=O)N2CCCn2ccnc2)c1 (stereo not drawn)	n	n	n	n	n	n
COc1ccc(N2CCOCC2)c(NC(=O)c2ccc3c(c2)OCO3)c1	u	n	21µM	n	n	n
Cc1cc(C(=O)N[C@@H](c2ccccc2)[C@]2(C)C[C@H]2[C@@H](C)C(=O)Nc2ccc3ccccc3c2)no1	u	n	u	n	n	n
O=C(NC(=S)Nc1ccccc1N1CCCCC1)c1ccccc1	u	n	26µM	n	n	n
CC1(C)C(C=C(Cl)Cl)C1C(=O)N/N=C/c1ccccc1F (stereo not drawn)	u	n	29µM	n	n	n
O=C(Nc1ccc(Br)cn1)c1ccc(COc2c(F)c(F)cc(F)c2F)o1	n	n	n	n	n	n
Cc1cccc(OCC(=O)Nc2cc(-c3nc4cc(Cl)ccc4o3)ccc2C)c1	7.1µM	x	u	x	x	x
COc1cccc(CN(C)C(=O)Cc2c[nH]c3ccccc23)c1OC	u	n	16.4µM	n	n	n
CCC(=O)Oc1ccc(C(=O)Nc2ccc3c(c2)C(=O)N(C2CCCCC2)C3=O)cc1	21µM	u	15µM	u	n	u
CCCc1cc(=O)oc2cc(OC(=O)CN3C(=O)NC4(CCCC4)C3=O)ccc12	n	n	n	n	n	n
CCc1cc(=O)n2[nH]c(C)c(-c3ccccc3OC)c2n1	n	n	u	n	n	n
COc1cccc(N2C(=O)C3C(C2=O)C3(c2ccccc2)c2ccccc2)c1 (stereo not drawn)	n	n	u	n	n	u
COc1ccc(CN(C)CC(=O)Nc2ccc(N3CCOCC3)cc2)cc1OC	n	n	n	n	n	n
CCCn1c(=O)c(C(=O)Nc2ccccc2C)c(O)c2ccccc21	u	n	u	n	n	n
SMILES	DT40 TDP1 CPT	HT1080NT lethal	DT40 TDP1 no CPT	HT1080 IDH1KD tx	IL1B secr inh	ELG1 repair inh
Cc1ccccc1Nc1nc(-c2sc(NC(=O)c3ccco3)nc2C)cs1	u	n	u	n	n	u
COc1ccccc1-n1nc(-c2ccccc2)c2cnc3cc(C(F)(F)F)ccc3c21	n	x	n	x	x	x
O=C(Nc1ccc(C(=O)N2CCCC2)cc1)c1ccc2c(c1)OCO2	u	u	u	u	n	u
CN(C)CCNC(=O)c1cccc(-c2cnc3c(NC=O)cc(-c4ccc(F)cc4)cn23)c1	4.6µM	u	5.2µM	23µM	n	x
COc1ccc(OC)c(NC(=O)C(C)OC(=O)c2cc3ccccc3[nH]2)c1 (stereo not drawn)	u	n	u	n	n	x
CC(=O)N1CCN(c2nc(-c3ccco3)c3c(c2C#N)CC(C)(C)SC3)CC1	u	n	23µM	n	u	u
CCc1ccc2oc(C(=O)N(Cc3ccc(N(C)C)cc3)Cc3ccco3)c(C)c2c1	0.731µM	x	16.4µM	x	x	x
CCOC(=O)/C=c1\s/c(=C\c2ccc(C)cc2)c(=O)n1CC(=O)NCc1ccco1	16µM	n	u	n	n	u
O=C1CCCN1C(=O)CSc1nnnn1-c1cccc(F)c1	n	n	n	n	n	n
Nc1ccn([C@@H]2O[C@H](CNCc3cnc(N4CCOCC4)s3)[C@@H](O)[C@H]2O)c(=O)n1	n	n	u	n	n	x
CCN(CC)CCC(c1cc(OC)c(OC)c(OC)c1)c1c(OC)cc(OC)c2c(C)cc(=O)oc12 (stereo not drawn)	9.2µM	n	23.1µM	n	n	n
Cc1ccc(Cn2c(SCCN3CCCCC3)nc3c2c(=O)n(C)c(=O)n3C)cc1	u	n	15µM	n	n	n
CN(C)S(=O)(=O)c1cccc(NC(=S)N2CCc3ccccc32)c1	u	n	u	n	n	u
O=c1cc(COc2ccc(Cl)cc2Cl)nc2scc(-c3ccccc3)n12	n	x	n	x	x	x
CCOC(=O)N1CCN(C(=O)c2cn(CCOC)c(=O)c3c2c2ccccc2n3C)CC1	n	n	n	n	n	u
COc1ccc(Cl)cc1NC(=O)CN(C)CC(=O)Nc1ccccc1-c1ccccc1	18µM	n	23µM	u	n	u
Clc1ccc(OCCOCCOc2cccc3cccnc23)c(Br)c1	23µM	u	u	u	n	n
COc1ccc(/C=C/c2nc3ccccc3n2C)cc1	9.2µM	5.17µM	8.2µM	4.61µM	-72.6	u
O=C(CCC1N=C2c3ccccc3N=C(SCc3ccccc3F)N2C1=O)NC1CCCCC1 (stereo not drawn)	18.4µM	x	18.4µM	x	x	x
NC(c1csc(Nc2cc(NCCCO)ncn2)n1)c1ccccc1Cl (stereo not drawn)	u	u	u	u	-56	x
COc1ccc(N(CC(=O)NCc2ccc(C)cc2)S(=O)(=O)c2c(C)noc2C)cc1	n	n	n	n	n	n
COc1cccc(CCNS(=O)(=O)CCNC(=O)c2cccc(OC)c2)c1	n	n	n	n	n	n
Cc1csc(SC(C)c2nc3scc(-c4ccccc4)c3c(=O)[nH]2)n1 (stereo not drawn)	u	n	21µM	n	n	u
O=C(c1ccco1)N1CCN(c2ncnc3c2cnn3-c2ccccc2)CC1	u	n	29.1µM	n	n	n
O=C(NCC[C@@H]1CC[C@@H](NS(=O)(=O)Cc2ccccc2)[C@@H](CO)O1)C1CC1	n	n	n	n	n	x

Screening results from PubChem BioAssay.
